Screening results as filed in PubChem.
HT1080NT lethal: kills 2HG-producing HT-1080-NT fibrosarcoma cells; Potency, µM (series often up to 46.1 µM), for inactives: at the highest dose activity, negative = less viability, most hits filed as cytotoxic; HT-1080-NT fibrosarcoma viability, CellTiter-Glo ATP luminescence, 48 h; AID 686970; hit rate 1.6% among 360,000;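 also: NT is the 2HG producing partner of a matched IDH1 knockdown line; 0% = DMSO-treated cells and -100% = media-only wells without cells; nearly all actives have a fitted effect of over 55% in size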
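Fibrosarcoma NT cells, 750 per well in 5% FBS RPMI, were exposed to compound for 48 hours. Viability: CellTiter-Glo luminescence.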
SW480 rerep: inducers of DNA re-replication in SW480 colon cancer cells; AID 624297; SW480 DNA re-replication, Hoechst DNA content imaging, 48 h; Potency, µM (highest dose often 46.1 µM), for inactives: at the highest dose re-replication activation, actives largely listed as activators; hit rate 1.8% among 340,000; also: % of control where 0% means no effect; nearly all actives have a fitted effect of over 55% in size
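Treated cells incubate 48 hr (37 C, 5% CO2), are stained 40 min with Hoechst, and nuclear fluorescence is enumerated; a rise in nuclei with high DNA signal marks re-replication.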
HT1080 IDH1KD tx: toxicity to HT-1080 IDH1 knockdown cells (counter line). HT-1080 IDH1 knockdown viability, ATP luminescence, 48 h. Potency, µM (titrated, usually from 46.1 µM), for inactives: at the highest dose activity, negative = toxicity, hits mostly cytotoxic. hit rate 2% among 360,000;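 also: 0% = DMSO wells and -100% = cell-free medium wells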
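Knockdown cells (IDH1KD HT-1080) received compounds 2 h after plating at 750 cells/well and were kept 48 h at 37 °C in 5% FBS RPMI. A CellTiter-Glo luminescence read gave % activity for curve fitting.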
MCF10A rerep: DNA re-replication induction in MCF 10a cells; MCF 10A DNA re-replication, Hoechst nuclear intensity, 48 h; Potency, µM (titrated, usually from 46.1 µM), without a hit: top-dose activity, positive = re-replication, actives largely listed as activators; hit rate 2.9% among 350,000; also: % of control where 0% means no effect; nearly all actives have a fitted effect of over 50% in size
KB-3-1 tox: KB-3-1 parental cell cytotoxicity. KB-3-1 viability, CellTiter-Glo ATP luminescence, 72 h. Potency, µM (top dose mostly 46.1 µM), actives largely listed as cytotoxic. hit rate 1.4% among 400,000. AID 1347075; also: % is scaled to controls: 0 for no effect and ±100 for the full control effect; nearly all actives have a fitted effect of over 60% in size
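KB-3-1 parental drug-naive adenocarcinoma cells in DMEM/10% FBS, incubated 72 h at 37 C with pin-transferred compounds across a concentration series. Viability by CellTiter-Glo luminescence; concentration-response curves fitted after normalization.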
KB-V1 MDR tox: kills drug-selected multidrug resistant KB-V1 cells. KB-V1 MDR cells viability, CellTiter-Glo, 72 h. Potency, µM (doses to about 46.1 µM), most hits filed as cytotoxic. hit rate 3.4% among 400,000. AID 1347076; also: % is scaled to controls: 0 for no effect and ±100 for the full control effect; nearly all actives have a fitted effect of over 60% in size
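Compound-treated KB-V1 multidrug-resistant cells, 72 h, 37 degrees C; viability by CellTiter-Glo. Fitted qHTS curves give the values.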
* marks the source's active call; other numbers are inactive results. In the library only some 7.9% were active in any assay of this set; here they are far more common. Calls follow the shape of the dose curve; as a rule, active = well fitted curve in the direction sought with a large enough effect; inconclusive = small, poorly fitted or top-dose-only effect, or another doubt; inactive = no such curve, though single readings can be large; an effect the other way counts as inactive or inconclusive. Potency is read from the fitted curve at half-maximal effect.

What do the screens show for `COC(=O)c1ccc(OCC2c3cc(OC)c(OC)cc3CCN2C(=O)c2ccc(F)cc2)cc1` (stereo not given)?
KB-3-1 tox: inactive; KB-V1 MDR tox: inconclusive

What do the screens show for `COc1ccc(NC(=O)C(=O)NCCc2csc3nc(-c4ccccc4C)nn23)cc1`?
KB-3-1 tox: inactive; KB-V1 MDR tox: inactive

Results for CN(C)c1ccc(Nc2ncnc3ccc(Br)cc23)cc1 ?
HT1080NT lethal: -3.9%; SW480 rerep: 8.6%; HT1080 IDH1KD tx: -6.4%; MCF10A rerep: 16.2%; KB-3-1 tox: inactive; KB-V1 MDR tox: inconclusive

How did COc1cccc(/C=C/C(=O)c2cccc([N+](=O)[O-])c2)c1 do in these assays?
HT1080NT lethal: 7.3%; SW480 rerep: inconclusive; HT1080 IDH1KD tx: 16.7%; MCF10A rerep: inconclusive; KB-3-1 tox: inconclusive; KB-V1 MDR tox: inconclusive

Results for O=C(NCCc1c[nH]c2ccccc12)Nc1ccccc1C(F)(F)F ?
KB-3-1 tox: inactive; KB-V1 MDR tox: inconclusive

Results for CN(C)c1nc(N/N=C/c2ccccc2O)nc(Nc2ccc(F)cc2)n1 ?
HT1080NT lethal: inconclusive; SW480 rerep: 5.8µM*; HT1080 IDH1KD tx: 13µM*; MCF10A rerep: 10.3µM*; KB-3-1 tox: inconclusive; KB-V1 MDR tox: inconclusive

Results for O=C(/C=C/c1cccc([N+](=O)[O-])c1)c1ccc([N+](=O)[O-])o1 ?
HT1080NT lethal: 5.8µM*; SW480 rerep: inconclusive; HT1080 IDH1KD tx: 5.8µM*; MCF10A rerep: 1.64µM*; KB-3-1 tox: inconclusive; KB-V1 MDR tox: inactive

What do the screens show for `COc1ccc(/C(N)=N/OC(=O)Cc2ccc(C)cc2)cc1OC`?
HT1080NT lethal: -0.2%; SW480 rerep: 2.91µM*; HT1080 IDH1KD tx: 0.3%; MCF10A rerep: inconclusive; KB-3-1 tox: inactive; KB-V1 MDR tox: inactive

What do the screens show for `CC1(C(=O)Nc2ccc3c(c2)OCCO3)CCN1Cc1csc2ccccc12` (stereo not given)?
HT1080NT lethal: -22.8%; HT1080 IDH1KD tx: inconclusive; KB-3-1 tox: inactive; KB-V1 MDR tox: inactive

Results for COc1cc(C2CC(=O)Oc3cc4c(cc32)OCO4)cc(OC)c1OC (stereo not given) ?
HT1080NT lethal: -3.0%; SW480 rerep: -2.1%; HT1080 IDH1KD tx: -0.9%; MCF10A rerep: -26.7%; KB-3-1 tox: inactive; KB-V1 MDR tox: inactive

What do the screens show for `COc1cccc(CNC(=O)CN2C(=O)CSc3c2c(C)nn3-c2ccccc2)c1OC`?
KB-3-1 tox: inactive; KB-V1 MDR tox: inactive

How did CC(C)CNS(=O)(=O)c1ccc(S(=O)(=O)N2CCC3(CC2)OCCO3)cc1 do in these assays?
HT1080NT lethal: -4.2%; SW480 rerep: 0.184µM*; HT1080 IDH1KD tx: -0.2%; MCF10A rerep: -57.1%; KB-3-1 tox: inactive; KB-V1 MDR tox: 14.6µM*

What do the screens show for `CCCC1=NN(C(=O)C(=O)Nc2ccc(Br)cc2)C(O)(C(F)(F)F)C1` (stereo not given)?
HT1080NT lethal: 13µM*; SW480 rerep: inconclusive; HT1080 IDH1KD tx: 16.4µM*; MCF10A rerep: 16.9%; KB-3-1 tox: inactive; KB-V1 MDR tox: inactive

What do the screens show for `CCN(CC)Cc1ccc(NC(=O)c2sc3cc(Cl)ccc3c2Cl)cc1`?
HT1080NT lethal: 7.31µM*; SW480 rerep: inconclusive; HT1080 IDH1KD tx: 23.1µM*; MCF10A rerep: inconclusive; KB-3-1 tox: inconclusive; KB-V1 MDR tox: inconclusive

What do the screens show for `CCC(=O)n1nc(-c2ccccc2)nc1SCC(=O)Nc1ccc(C)cc1`?
HT1080NT lethal: 0.0%; SW480 rerep: -18.9%; HT1080 IDH1KD tx: 2.2%; MCF10A rerep: -0.2%; KB-3-1 tox: inactive; KB-V1 MDR tox: 20.6µM*

Results for CCOc1ccc(CN(C)CC(O)COC(c2ccc(OC)cc2)c2ccc(OC)cc2)cc1 (stereo not given) ?
HT1080NT lethal: 16.4µM*; SW480 rerep: inconclusive; HT1080 IDH1KD tx: inconclusive; MCF10A rerep: 18.4µM*; KB-3-1 tox: inconclusive; KB-V1 MDR tox: inconclusive

How did Cc1ccccc1N1C(=O)CN(Cc2sccc2C)C1=S do in these assays?
HT1080NT lethal: 6.7%; SW480 rerep: inconclusive; HT1080 IDH1KD tx: 1.4%; MCF10A rerep: 10.4%; KB-3-1 tox: inconclusive; KB-V1 MDR tox: 3.26µM*

What do the screens show for `CCOc1c(OC(C)=O)ccc(/C=C/c2ccc3cccc(OC(C)=O)c3n2)c1[N+](=O)[O-]`?
HT1080NT lethal: inconclusive; SW480 rerep: inconclusive; HT1080 IDH1KD tx: inconclusive; MCF10A rerep: inconclusive; KB-3-1 tox: inconclusive; KB-V1 MDR tox: 11.6µM*

How did CC(=O)c1cccc(NC(=S)NC(=O)c2ccccc2Br)c1 do in these assays?
HT1080NT lethal: -4.7%; SW480 rerep: -2.7%; HT1080 IDH1KD tx: 5.6%; MCF10A rerep: 8.5%; KB-3-1 tox: inactive; KB-V1 MDR tox: 20.6µM*

How did CCCCCc1c(-c2cccc(F)c2)ncn1CCc1ccccc1OC do in these assays?
HT1080NT lethal: inconclusive; HT1080 IDH1KD tx: inconclusive; KB-3-1 tox: inconclusive; KB-V1 MDR tox: 8.2µM*

Results for COc1ccc(-c2nn3c(-c4ccccc4)nnc3s2)cc1 ?
HT1080NT lethal: -19.4%; SW480 rerep: -6.0%; HT1080 IDH1KD tx: -22.3%; MCF10A rerep: inconclusive; KB-3-1 tox: inconclusive; KB-V1 MDR tox: inconclusive

Results for COc1ccc(-c2cccc(NS(=O)(=O)c3cccc([N+](=O)[O-])c3)c2)nn1 ?
HT1080NT lethal: -7.2%; SW480 rerep: inconclusive; HT1080 IDH1KD tx: -4.9%; MCF10A rerep: -17.4%; KB-3-1 tox: inactive; KB-V1 MDR tox: inactive

What do the screens show for `COc1cccc(-c2nn(-c3ccc(C)cc3)cc2C(=O)N(C)CC(=O)Nc2cccc(F)c2)c1`?
HT1080NT lethal: -24.4%; SW480 rerep: 10.1%; HT1080 IDH1KD tx: inconclusive; MCF10A rerep: inconclusive; KB-3-1 tox: inconclusive; KB-V1 MDR tox: inactive

Results for COc1ccc(COc2ccsc2C(=O)Nc2ccc(Cl)c(Cl)c2)cc1 ?
HT1080NT lethal: -0.7%; SW480 rerep: 11.5%; HT1080 IDH1KD tx: 1.4%; MCF10A rerep: 18.4µM*; KB-3-1 tox: inactive; KB-V1 MDR tox: inactive

Results for CN(Cc1nc2ccccc2c(=O)[nH]1)Cc1nc2ccsc2c(=O)[nH]1 ?
HT1080NT lethal: 0.2%; SW480 rerep: 20.6µM*; HT1080 IDH1KD tx: 1.6%; MCF10A rerep: 1.1%; KB-3-1 tox: inactive; KB-V1 MDR tox: inactive

What do the screens show for `Cn1cc(CN2CCC(C(O)c3cccs3)CC2)c(-c2cccc(Cl)c2)n1` (stereo not given)?
HT1080NT lethal: -28.7%; SW480 rerep: -11.1%; HT1080 IDH1KD tx: inconclusive; MCF10A rerep: 5.2%; KB-3-1 tox: inactive; KB-V1 MDR tox: inactive
